Assay results: the supplement of paper PMC12494721
Where a name gives a salt, the structure may show the parent alone.

Each compound was assayed on Klebsiella aerogenes DSM 30053 (assay: fold change of Histamine concentration vs plate DMSO controls (fold change (ratio)); higher = more amine produced, active = hit call of the paper (significant change in both replicates, either direction)). Settings: incubation time: 27 h, anaerobic, 37 °C;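 for the amine columns active = adjusted P below 0.05 in both replicates with a change the same way and a mean fold change under 0.8 or over 1.25; inactive = the rest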.
Outline: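 Each value is the fold change relative to DMSO-only wells on the same plate. Four gut bacterial strains were grown anaerobically in mGAM at 37 °C for 27 h in 80 µL wells, starting at OD 0.1 before a 1:1 dilution, with compounds at 20 µM final (sweeteners 50 µM). Whole cultures were extracted with cold acetonitrile/methanol containing 0.1% formic acid, centrifuged, and amines were quantified by LC–triple-quadrupole MS (dynamic MRM) against external calibration curves with within-batch drift correction. Values are means of 2 biological replicates.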

Fold change of Histamine concentration, inactive:
CN(C(=O)CN(CCO)CC(=O)N(C)C(C)(C)Cc1ccccc1)C(C)(C)Cc1ccccc1 [Oxethazaine] (20 µM) 0.971, CCCCC(CC)CN1C(=O)[C@@H]2[C@H](C1=O)[C@@H]1C=C[C@H]2C1 (mixture of isomers) (20 µM) 0.925, CC(=O)OCC1=C(C(=O)O)N2C(=O)[C@@H](NC(=O)Cc3cccs3)[C@H]2SC1 [Cephalothin sodium salt] (20 µM) 1.1, Cc1cc(CC(=O)O)n(C)c1C(=O)c1ccc(Cl)cc1 [Zomepirac sodium salt] (20 µM) 1.05, CC(CNC1CCCCC1)OC(=O)c1ccccc1 (centres undefined) [Hexylcaine hydrochloride] (20 µM) 1.02, CC(C)n1c(/C=C/C(O)CC(O)CC(=O)O)c(-c2ccc(F)cc2)c2ccccc21 (centres undefined) [Fluvastatin sodium salt] (20 µM) 0.914, CCCc1cc(=O)[nH]c(=S)[nH]1 [Propylthiouracil] (20 µM) 0.972, CC(=O)Nc1ccc(OCC(O)CNC(C)C)cc1 (centres undefined) [Practolol] (20 µM) 1.03, C[C@@H]1O[C@@H](O[C@H]2[C@H](Oc3cc(O)c(C(=O)CCc4ccc(O)cc4)c(O)c3)O[C@H](CO)[C@@H](O)[C@@H]2O)[C@H](O)[C@H](O)[C@H]1O [Naringin Dihydrochalcone] (50 µM) 0.958, Nc1cc(-c2ccncc2)c[nH]c1=O [Amrinone] (20 µM) 0.956, CC#CCn1c(N2CCC[C@@H](N)C2)nc2c1c(=O)n(Cc1nc(C)c3ccccc3n1)c(=O)n2C [Linagliptin] (20 µM) 1.08, CCOc1ccc2c(c1)C(C)=CC(C)(C)N2 [Ethoxyquin] (20 µM) 1.07, Cn1c(=O)c2c(ncn2C)n(C)c1=O [Caffeine] (20 µM) 1.07, C[C@]12CC[C@@H]3c4ccc(O)cc4CC[C@H]3[C@@H]1CC[C@@H]2O [Estradiol-17 beta] (20 µM) 1.03, CC(=O)OCC(=O)[C@@]12OC3(CCCC3)O[C@@H]1C[C@H]1[C@@H]3CCC4=CC(=O)C=C[C@]4(C)[C@@]3(F)[C@@H](O)C[C@@]12C [Amcinonide] (20 µM) 1.04, OCCN1CCN(CCCN2c3ccccc3C=Cc3ccccc32)CC1 [Opipramol dihydrochloride] (20 µM) 1.03, CC(C)[N+](C)(CCOC(=O)C1c2ccccc2Oc2ccccc21)C(C)C [Propantheline bromide] (20 µM) 1, C[C@H](O)[C@H](O)[C@H]1CNc2[nH]c(N)nc(=O)c2N1 [Sapropterin dihydrochloride] (20 µM) 0.931, CCN(CC)CCNC(=O)c1cc(S(C)(=O)=O)ccc1OC [Tiapride hydrochloride] (20 µM) 0.997, CNCCCN1c2ccccc2CCc2ccccc21 [Desipramine hydrochloride] (20 µM) 1.06, COc1ccccc1OCC(O)CN1CCN(CC(=O)Nc2c(C)cccc2C)CC1 (centres undefined) [Ranolazine] (20 µM) 0.957, CC(=O)c1ccc2c(c1)N(CCCN1CCC(CCO)CC1)c1ccccc1S2 [Piperacetazine] (20 µM) 0.95, Cn1cc(C(=O)Nc2ccc(F)cc2-c2ccc(Cl)c(Cl)c2)c(C(F)F)n1 (20 µM) 1.06, Nc1nc(=O)[nH]cc1F [Flucytosine] (20 µM) 1.07, O=c1oc2cc(O)ccc2s1 [Tioxolone] (20 µM) 1.02, CCN1C(=O)NC(c2ccccc2)C1=O (centres undefined) [Ethotoin] (20 µM) 1.06, C=C1/C(=C\C=C2/CCC[C@]3(C)[C@@H]([C@H](C)/C=C/[C@@H](O)C4CC4)CC[C@@H]23)C[C@@H](O)C[C@@H]1O [Calcipotriene] (20 µM) 1.02, COc1ccc([C@@H]2Sc3ccccc3N(CCN(C)C)C(=O)[C@@H]2OC(C)=O)cc1 [Diltiazem hydrochloride] (20 µM) 1.07, N#Cc1ccc(C(c2ccc(C#N)cc2)n2cncn2)cc1 [Letrozole] (20 µM) 1.07
